About 83,000 compounds went through this panel and 20% of them were active in at least one assay; those are over-represented in the sample as a whole.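 Single-concentration screen, 48 h exposure, 96-well plates. Endpoint: percent growth. Below 10 = active.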 Unmarked numbers belong to inactive results. Calls of active or inactive are those of the source.
system: HL-60(TB) leukemia; experiment: NCI-60 one-dose screen, 48 h (100 = growth as untreated, 0 = no growth, -100 = all killed); conditions: 10 µM unless noted

| Compound | growth |
| --- | --- |
| Cc1nc(NN)c([N+](=O)[O-])c(NN)n1 | 68.1% |
| Clc1ccccc1Nc1ccc2nnc(-c3ccncc3)n2n1 | 75.8% |
| CCCNC(=O)c1ccc(S(N)(=O)=O)cc1 | 133% |
| COc1ccc(-c2cc(-c3cccc(NS(C)(=O)=O)c3)nc(N)c2C#N)cc1 | 0.807% (active) |
| O=c1c(-c2nc3ccccc3[nH]2)cc2ccccc2n1Cc1cn(Cc2ccc(N3CCOCC3)cc2)nn1 | 104% |
| Cc1ccc(Nc2ncnc3c2sc2ncccc23)cc1 | 71.2% |
| NS(=O)(=O)Oc1ccc(NC(=O)C23CC4CC(CC(C4)C2)C3)cc1Cl | 100% |
| CC(C)=CCNc1ncnc2c1ncn2C1OC(COP(=O)(O)O)C(O)C1O (stereo not given) | -38.4% (active) |
| CC1C(=O)CCCC1=O | 118% |
| CCCCCC(=O)Oc1ccc(/C(=C(\C)c2ccccc2)c2ccc(OCCN3CCCCC3)cc2)cc1 | 70.2% |
| CCOS(=O)(=O)c1ccc([N+](=O)[O-])cc1 | 95.9% |
| COc1cc(/C=C/c2cc(/C=C/c3ccc(O)c(OC)c3)n(-c3ccccc3)n2)ccc1O | -42.2% (active) |
| CCCCCc1cc[n+](CC(=O)c2ccc([N+](=O)[O-])cc2)cc1 | 102% |
| CO[C@H](C(=O)[C@@H](O)[C@@H](C)O)[C@@H]1Cc2cc3cc(O[C@H]4C[C@@H](O[C@H]5C[C@@H](O)[C@H](O)C(C)O5)[C@H](O)C(C)(O)O4)cc(O)c3c(O)c2C(=O)[C@H]1O[C@H]1C[C@@H](O[C@H]2C[C@@H](O[C@H]3C[C@@H](OC)[C@H](O)C(C)O3)[C@@H](O)C(C)O2)[C@H](O)C(C)O1 (stereo not given in full) | 71% |
| COc1cc(C(=O)/C=C/c2ccc(N3CCN(C)CC3)cc2)cc(OC)c1OC | 98.2% |
| Clc1ccc2c(NCCCCNc3nc(N4CCOCC4)nc4ccccc34)ccnc2c1 | -59.8% (active) |
| Fc1ccc(COc2ccc(Nc3ncnc4sc5c(c34)CCCC5)cc2)cc1 | 87.4% |
| N=c1c(C(=O)OCc2ccccc2)ncc(CCl)n1O | 81.4% |
| CCN(CC)CCCC(C)Nc1c2ccc(Cl)cc2nc2ccc(OC)cc12 (stereo not given) | 55.3% |
| COc1ccc(C(=O)/C=C/Nc2cc(-c3ccccc3)nn2-c2ccccc2)cc1 | 93.2% |

| Compound | growth |
| --- | --- |
| CCCCCCCCCc1ccc(OC(C)=O)cc1 | 108% |
| O=C(Nc1ccc2ncnc(Nc3ccc(Oc4cccc(F)c4)c(Cl)c3)c2c1)c1ccc(CNCCO)cc1 | 22.3% |
| CC(=O)O[C@]1(C)CC[C@H]2[C@H](CNCCc3ccc(Cl)cc3)C(=O)O[C@@H]2C2=C(C)C(=O)C[C@H]21 | 89.2% |
| Clc1ccc2c(Nc3ccc4oc(NCCN5CCCC5)nc4c3)ccnc2c1 | 72.3% |
| Cc1ccc2c(c1)c1nc3cc(C)c(C)cc3nc1n2CCN(C)C | 11% |
| COc1nc2ccc(C)cc2cc1-c1nc2c(cnn2-c2ccc(Br)cc2)c(=O)[nH]1 | 23.7% |
| COc1cccc(-c2nc(-c3ccc(NC(=O)C(C)C)cc3)[nH]c2-c2ccnc(Br)c2)c1 | -23.4% (active) |
| O=C(N/N=C\c1cc(Cl)ccc1O)N/N=C/c1cc(Cl)ccc1O | 6.64% (active) |
| CC(C)[C@@H]1C=C2CC[C@H]3[C@](C)(CN)CCC[C@]3(C)[C@H]2CC1 | 70.1% |
| CSc1nnc(-c2cc3c([nH]c4ccccc43)c(-c3cccc(O)c3)n2)n1-c1ccc(C)cc1 | -16.1% (active) |
| O=S(=O)(NCCCNc1nccc(-c2c(-c3ccc(F)cc3)nc3sccn23)n1)c1ccc(F)cc1 | 35.5% |
| CC(C)(C)C(=O)OCOP(=O)(OCOC(=O)C(C)(C)C)C1CCCN(OC(=O)c2ccccc2)C1=O (stereo not given) | 35.1% |
| NC(=O)c1ncn(C2OC(CO)C(O)C2O)n1 (stereo not given) | 83.1% |
| CCOC(=O)c1cc2c(n1Cc1cccc(OC)c1)-c1oncc1CCC2 | 7.26% (active) |
| O=C(Cc1ccccc1)NNc1nc(Cl)nc(N2CCN(C(c3ccccc3)c3ccccc3)CC2)n1 | 58.2% |
| OC(c1cccc(OCc2ccccc2)c1)c1nnc(-c2ccccc2)o1 (stereo not given) | 96.3% |
| CCC(C)NCC(=O)O (stereo not given) | 100% |
| CCCN1C(=O)/C(=c2\sc3n(c2=O)C2C(NN=3)N(CC)C(=O)N2CC)c2ccccc21 (stereo not given) | -40.8% (active) |
| CC1(C)C2=C(C(=O)N1Cc1ccccc1)C(c1ccco1)N(C(=O)C1CCC1)CCN2 (stereo not given) | 99.1% |
| CCOC(=O)CSSCC(=O)OCC | 108% |

Source: PubChem BioAssay (NCI)
